Source: PubChem (several laboratories)
TWEAK Fn14 block – inhibitors of TWEAK-Fn14 interaction signaling; TWEAK-stimulated Fn14 reporter cells, luciferase luminescence, 8 h; inhibition, % at 10 µM; actives 2% (n = 360,000); in the data active = inhibition above about 50%
TROY NFkB inh – inhibitors of TROY-dependent NF-kB signaling. actives 0.98% (n = 360,000). Q293 LMP1-TROYcd NF-kB luciferase reporter, 4 h. inhibition, % at 10 µM. AID 1347056;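 active = compounds whose plate-normalised and pattern-corrected inhibition of the luciferase reporter signal at the single screening dose is 50% or more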
PPC-1+TRAIL kill – PPC-1 cancer cell killing with TRAIL present; PPC-1 cells + TRAIL, ATPLite viability luminescence; cell killing (% activity), % at 4 µM or 5 µM; actives 0.41% (n = 220,000); AID 1443;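 active = cell killing above 50% in the first pass at 4 µM, then a duplicate retest at 5 µM averaging 50% or more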
C8 TRAIL sens – caspase-8 TRAIL sensitization; actives 1% (n = 360,000); inhibition (viability loss, TRAIL sensitization), % at 10 µM; NB7+C8 cells + TRAIL, ATPlite viability luminescence;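 active = compounds causing at least 50% loss of cell viability in the single-dose screen, relative to plate controls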
HSP90 refold inh – inhibitors of HSP90 luciferase refolding in rabbit reticulocyte lysate. luciferase refolding luminescence, 3 h. inhibition, % at 5.6 µM. actives 0.91% (n = 290,000). AID 1789;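 active = inhibition above the screen-wide mean plus 3 SD, computed separately per campaign, cut at about 16% in these data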;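 note: inhibitors lower the luminescence because luciferase stays unfolded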
Platelet DG rel – platelet dense granule release activity | human platelet-rich plasma, SFLLRN dense granule ATP release, luminescence | inhibition, %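 (compounds screened at 7.5 µM in platelet-rich plasma)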 | actives 0.22% (n = 300,000) | AID 1663;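 active = mean replicate score, as percent of positive control, at or above 50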
Numbers stand for hits; 0 = inactive; - = no result given; ! = not active in a repeat. Shown are actives, neighbours in structure and some others; about 3.5% of the full set was active somewhere.

SMILES | TWEAK Fn14 block | TROY NFkB inh | PPC-1+TRAIL kill | C8 TRAIL sens | HSP90 refold inh | Platelet DG rel
Cc1cccc(-c2ccc3ncnc(NCc4cccnc4)c3c2)c1 | 0 | 0 | - | 0 | - | -
O=C1CC(N2CCN(c3ccccc3)CC2)C(=O)N1c1ccc2c(c1)OCCO2 (stereo not drawn) | 0 | 51 | 0 | 0 | 0 | -
C=C(C(=O)c1ccccc1)C(c1ccccc1)C(C)C(=O)c1ccccc1 (stereo not drawn) | 51 | 0 | 0 | 0 | 0 | 0
CCC1(C)Nc2ccccc2C(=O)N1O (stereo not drawn) | 0 | 58 | 0 | 0 | 0 | 0
Cc1nn(-c2ccccn2)c2c1C(c1ccccc1Cl)C1=C(N2)c2ccccc2C1=O (stereo not drawn) | 50 | 0 | 0 | 0 | 0 | 0
CCN(CC)C(=O)c1cccc(-c2csc(C(C)(O)c3cccc(OC)c3)n2)c1 (stereo not drawn) | 65 | 0 | - | 0 | - | -
CC(=O)NC1=NC(=O)/C(=C/c2cn(C(C)=O)nc2-c2ccccc2)S1 | 74 | 0 | 0 | 0 | 0 | 0
CCC1(c2ccccc2)NC(=O)N(CC(=O)NCC2COc3ccccc3O2)C1=O (stereo not drawn) | 0 | 0 | - | 0 | - | -
Cc1ccc(C(=O)N/N=C\c2ccc[nH]2)cc1[N+](=O)[O-] | 0 | 0 | 0 | 86 | 0 | 0
CCCCNC(=S)Nc1ccccc1Cc1ccccc1 | 0 | 0 | 0 | 0 | 0 | 0
Cc1ccccc1C(=O)N1CCC(C(=O)Nc2sccc2C(N)=O)CC1 | 0 | 0 | - | 0 | - | -
COC(=O)c1cc(=O)n(Cc2cccs2)c(=Nc2ccccc2)s1 | 0 | 0 | 0 | 0 | 0 | 0
O=C(c1ccc(S(=O)(=O)c2ccc(F)cc2)c([N+](=O)[O-])c1)N1CCCCCC1 | 77 | 0 | 0 | 0 | 0 | 0
c1ccc(-c2ccc(-c3cn4c(n3)CCC4)cc2)cc1 | 55 | 0 | 0 | 72 | 0 | 0
Cn1cccc1/C=N/n1c(-c2ccc(C(C)(C)C)cc2)n[nH]c1=S | 0 | 0 | 0 | 54 | 0 | 0
COc1nc(OC)nc(Oc2ccc(Cl)cc2[N+](=O)[O-])n1 | 0 | 0 | 0 | 0 | 0 | 0
O=C(O)CCC(=O)Nc1cccc(-c2csc(-c3ccccc3)n2)c1 | 57 | 0 | 0 | 0 | 0 | 0
O=C(O)c1ccc(C(=O)C(=O)c2ccccc2)cc1 | 0 | 0 | 0 | 0 | 0 | 0
O=C(CC[C@H]1O[C@@H](n2ccc(=O)[nH]c2=O)[C@H](O)[C@@H]1O)NCc1cccc2ccccc12 | 0 | 0 | - | 0 | - | -
Cc1onc(-c2ccccc2)c1C(=O)OCC(=O)NC(=O)c1ccccc1 | 0 | 0 | - | 0 | - | 0
CC(C)C[C@H](NC(=O)c1nc[nH]c1C(=O)N[C@@H](CCCCNC(=O)OC(C)(C)C)C(=O)OC(C)(C)C)C(=O)OC(C)(C)C | 0 | 0 | 0 | 51.3 | - | 0
COc1cc(-c2cnc3c(NC=O)cc(-c4ccccc4)cn23)cc(OC)c1OC | 0 | 0 | - | 0 | - | -
Cc1ccccc1CNC(=O)c1ccccc1C | 0 | 0 | 0 | 0 | 0 | 0
O=C(Nc1ccc(N2CCN(C(=O)c3ccccc3)CC2)cc1)c1ccc2c(c1)OCO2 | 0 | 0 | 0 | 0 | 0 | 0
O=C(COC(=O)Cn1cnc2ccccc21)Nc1ccc(F)c(F)c1 | 0 | 0 | - | 0 | - | -
SMILES | TWEAK Fn14 block | TROY NFkB inh | PPC-1+TRAIL kill | C8 TRAIL sens | HSP90 refold inh | Platelet DG rel
CCN(CC)C(=O)C1CCCN(c2ncnc3c2cnn3-c2cccc(C)c2)C1 (stereo not drawn) | 50 | 0 | 0 | 0 | 0 | 0
Cc1cccc(CNc2ncnc3ccc(-c4ccc5c(c4)OCCO5)cc23)c1 | 0 | 0 | - | 0 | - | -
CC1CCC2(CC1)NC(=O)N(CC(=O)Nc1cccnc1Cl)C2=O (stereo not drawn) | 0 | 0 | - | 0 | - | -
O=C(CCCn1c(=S)[nH]c2ccsc2c1=O)Nc1ccc2c(c1)OCCO2 | 89 | 82 | 0 | 0 | 0 | 0
CN1CCN(Cc2c(O)ccc3occ(C(=O)c4ccccc4)c23)CC1 | 0 | 0 | 0 | 0 | 0 | 0
O=C(CNC(=O)c1ccccc1F)c1ccccc1 | 62 | 0 | - | 0 | 0 | 0
CN(Cc1cccc(F)c1)C(=O)c1ccc(S(=O)(=O)N2CCCCCC2)cc1 | 0 | 0 | - | 0 | - | -
Cn1c(SSc2ccc(-c3cccnc3)n2C)ccc1-c1cccnc1 | 69 | 0 | - | 0 | - | -
